Results: PubChem BioAssay AID1159580 (chemical genetic matrix, 2015)
The campaign covered roughly 5,500 compounds. About 2,000 (36%) were called active. Inconclusive results (about 18%) are left out. Rule as the data show it: active = normalized growth mostly below about 0.91 (no sharp cut-off); inconclusive = no clear call, values can overlap the other calls; inactive = mostly above about 0.92. This is one part of the list.

Experiment: chemical genetic growth profiling, strain panel (AID 1159580);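 also: tested at 20 µM; growth read once vehicle control cultures reached saturation at 30 °C; 1 = growth at the plate median or of vehicle wells; lower values mean less growth of the strain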
Conditions: S. cerevisiae deletion strains, growth OD

Measured: normalized growth

CC(=O)NCCc1c[nH]c2ccccc12
inactive: locus YAL013W, strain DEP1, hits give low values 1 | locus YAL040C, strain CLN3, hits give low values 1.01 | locus YCL061C, strain MRC1 (second series), hits give low values 1 | locus YDR150W, strain NUM1, hits give low values 1 | locus YER002W, strain NOP16, hits give low values 1 | locus YJR075W, strain HOC1, hits give low values 1 | locus YNL175C, strain NOP13, hits give low values 1.01 | locus YNL197C, strain WHI3, hits give low values 1 | locus YNL224C, strain SQS1, hits give low values 1.01 | locus YOR083W, strain WHI5 (second series), hits give low values 1.02 | locus YPL055C, strain LGE1, hits give low values 1

OCc1c[nH]c2ccccc12
active: locus YCL011C, strain gbp2, hits give low values 0.815 | locus YDR137W, strain rgp1, hits give low values 0.741 | locus YEL003W, strain gim4, hits give low values 0.8 | locus YJL164C, strain tpk1, hits give low values 0.895 | locus YJL166W, strain qcr8, hits give low values 0.779 | locus YLR221C, strain rsa3, hits give low values 0.862 | locus YLR262C, strain YPT6 (second series), hits give low values 0.663 | locus YLR320W, strain mms22, hits give low values 0.742 | locus YLR342W, strain FKS1, hits give low values 0.905 | locus YML120C, strain ndi1, hits give low values 0.902 | locus YMR205C, strain PFK2, hits give low values 0.849 | locus YNL071W, strain lat1, hits give low values 0.622 | locus YOR001W, strain rrp6, hits give low values 0.854 | locus YOR106W, strain vam3, hits give low values 0.702 | locus YPL051W, strain arl3, hits give low values 0.791 | locus YPL240C, strain hsp82, hits give low values 0.914
inactive: locus YAL021C, strain ccr4, hits give low values 0.949 | locus YAL026C, strain drs2, hits give low values 0.991 | locus YAL030W, strain snc1, hits give low values 0.979 | locus YBL061C, strain skt5, hits give low values 0.969 | locus YBR009C, strain hhf1, hits give low values 0.926 | locus YBR023C, strain chs3, hits give low values 0.955 | locus YBR171W, strain sec66, hits give low values 0.977 | locus YBR231C, strain swc5, hits give low values 0.953 | locus YBR279W, strain paf1, hits give low values 0.956 | locus YCL016C, strain dcc1, hits give low values 0.957 | locus YCL061C, strain MRC1, hits give low values 1.01 | locus YCL069W, strain vba3, hits give low values 0.976 | locus YCR088W, strain abp1, hits give low values 0.971 | locus YDL005C, strain med2, hits give low values 0.989 | locus YDL040C, strain nat1, hits give low values 0.981 | locus YDR001C, strain nth1, hits give low values 0.99 | locus YDR069C, strain doa4, hits give low values 0.974 | locus YDR159W, strain sac3, hits give low values 0.88 | locus YDR195W, strain ref2 1 | locus YDR297W, strain sur2, hits give low values 0.956 | locus YDR334W, strain swr1, hits give low values 1 | locus YDR335W, strain msn5, hits give low values 0.984 | locus YDR392W, strain spt3, hits give low values 0.856 | locus YEL037C, strain rad23, hits give low values 0.978 | locus YEL061C, strain CIN8 (second series), hits give low values 0.975 | locus YER015W, strain faa2, hits give low values 0.943 | locus YER016W, strain bim1, hits give low values 0.977 | locus YER111C, strain swi4, hits give low values 0.992 | locus YER155C, strain BEM2 (second series), hits give low values 0.966 | locus YFR010W, strain ubp6, hits give low values 0.984 | locus YGL167C, strain pmr1, hits give low values 0.978 | locus YGL173C, strain kem1, hits give low values 0.96 | locus YGL227W, strain vid30, hits give low values 0.983 | locus YGL240W, strain doc1, hits give low values 0.911 | locus YGL253W, strain hxk2, hits give low values 0.98 | locus YHR013C, strain ard1, hits give low values 0.955 | locus YHR027C, strain rpn1, hits give low values 0.96 | locus YHR030C, strain SLT2, hits give low values 1.02 | locus YHR079C, strain IRE1, hits give low values 1.05 | locus YHR142W, strain chs7, hits give low values 0.948 | locus YJL092W, strain hpr5, hits give low values 0.979 | locus YJL095W, strain BCK1 (second series), hits give low values 0.944 | locus YJL095W, strain BCK1, hits give low values 0.979 | locus YJL115W, strain asf1, hits give low values 0.981 | locus YJL129C, strain trk1, hits give low values 0.879 | locus YJL154C, strain vps35, hits give low values 0.987 | locus YJL187C, strain SWE1, hits give low values 0.958 | locus YJR066W, strain TOR1, hits give low values 0.961 | locus YKL160W, strain elf1, hits give low values 0.907 | locus YKR026C, strain gcn3, hits give low values 0.998 | locus YKR091W, strain srl3, hits give low values 0.99 | locus YLL001W, strain dnm1, hits give low values 1 | locus YLL026W, hits give low values 0.976 | locus YLL041C, strain sdh2, hits give low values 0.979 | locus YLR113W, strain HOG1, hits give low values 1 | locus YLR258W, strain gsy2, hits give low values 0.939 | locus YLR357W, strain rsc2, hits give low values 0.977 | locus YLR370C, strain arc18, hits give low values 0.982 | locus YLR384C, strain iki3, hits give low values 0.976 | locus YMR058W, strain fet3, hits give low values 0.991 | locus YMR125W, strain sto1, hits give low values 0.974 | locus YMR129W, hits give low values 1 | locus YMR231W, strain pep5, hits give low values 0.968 | locus YNL183C, strain NPR1, hits give low values 0.931 | locus YNL209W, strain ssb2, hits give low values 0.969 | locus YNL248C, strain rpa49, hits give low values 0.997 | locus YNL322C, strain KRE1 (second series), hits give low values 0.996 | locus YNR049C, strain mso1, hits give low values 0.99 | locus YOR070C, strain gyp1, hits give low values 0.93 | locus YOR080W, strain dia2, hits give low values 1 | locus YOR083W, strain WHI5, hits give low values 0.987 | locus YOR231W, strain MKK1, hits give low values 1.04 | locus YOR265W, strain rbl2, hits give low values 0.972 | locus YOR270C, strain vph1, hits give low values 0.974 | locus YOR290C, strain snf2, hits give low values 0.963 | locus YPL078C, strain atp4, hits give low values 0.983 | locus YPL106C, strain sse1, hits give low values 0.952 | locus YPL256C, strain CLN2, hits give low values 1.08
